Cycloheximide cs = affects cycloheximide protein synthesis inhibition readout, counter-screen; 300,000 compounds, 12% hits; max response, %; cell reporter, cycloheximide protein synthesis inhibition counterscreen; in the data active = max response mostly above about 13%, no sharp cut-off; inactive = mostly below about 14%; note: read at 38.3 µM for the half of the compounds with a filed dose; 0% is about no effect
FMDV inh = foot and mouth disease virus antiviral activity; Potency, µM (top dose mostly 57.9 µM), inactives show at the top dose activity change, negative = inhibition, actives largely listed as inhibitors; FMDV antiviral cell-based qHTS; 410,000 compounds, 1.2% hits; calls by dose curve; tested in HEK293T cells; note: read-out not given here; potency is the fitted concentration of half-maximal effect; % is set by controls: 0 for no effect and ±100 for the full control effect; nearly all actives have a fitted effect of over 45% in size
Shiga inhibitor = Shiga toxin inhibition | Vero cells, Shiga toxin protein synthesis inhibition reporter | inhibition, % at 38.7 µM | 290,000 compounds, 9.2% hits; in the data active = inhibition mostly above about 28%, no sharp cut-off; inactive = mostly below about 43%; note: 0% is about no effect
Sm TGR inh = S. mansoni TGR enzyme inhibition; Q962Y6; purified TGR, DTNB reduction, TNB absorbance 405 nm; Potency, µM (highest dose often 114 µM), inactives show top-dose activity change, negative = inhibition, most hits filed as inhibitors; 360,000 compounds, 3% hits; active = well fitted inhibition curve with a large enough effect; inconclusive = small, poorly fitted or top-dose-only effect; inactive = no such curve, though single readings can be large or run the other way; note: potency is the fitted concentration of half-maximal effect; % is set by controls: 0 for no effect and ±100 for the full control effect; nearly all actives have a fitted effect of over 60% in size
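TGR 20 nM + NADPH 100 uM (dispensed conc.), cpd preinc 15 min RT; start with NADPH (500 uM addition) then DTNB (15 mM addition). Kinetic TNB absorbance, 405 nm filter. Four-parameter Hill fit across titration.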
The depositor's hits bear a star; ? = inconclusive; . = no result given; + = active, no number; [ ] = another dose, or the depositor's remark. The list is not random: actives were taken first. Their share in the collection is about 12%.

SMILES	Cycloheximide cs	FMDV inh	Shiga inhibitor	Sm TGR inh
CC(=O)c1ccc(S(=O)(=O)N2CCn3cccc3C2C)cc1 (stereo not given)	.	-9%	.	35µM*
COc1ccc(-c2nnc(SCC(=O)c3ccc[nH]3)n2-c2ccccc2)cc1	34*	37%	82*	1%
COc1cc(/C=C2\C(=O)ON=C2c2ccccc2)cc(OC)c1OC	-1	25µM*	48	8.9µM*
CCCc1ccc(-c2cc(C(=O)NC3=NCCS3)c3ccccc3n2)cc1	19*	-13%	24*	-3%
CCN(CC)CCN1C(=O)C(O)=C(C(=O)c2ccc(C)o2)C1c1ccccn1 (stereo not given)	.	13%	.	.
COc1ccc(OC)c(S(=O)(=O)N2CCN(c3ccccc3)CC2)c1	1	5%	-1	-4%
CC(C)C[C@H](N)C(=O)N[C@H](C(=O)N[C@H](C(=O)N[C@@H](Cc1ccc(O)cc1)C(=O)N1CCC[C@H]1C(=O)N[C@@H](Cc1c[nH]c2ccccc12)C(=O)N[C@H](C(=O)N[C@@H](CCC(N)=O)C(=O)N[C@@H](CCCN=C(N)N)C(=O)O)[C@@H](C)O)C(C)C)C(C)C	.	-12%[6.7 µM]	.	.
COCCn1c(C)cc(O)c(C(c2ccccc2)N2CCN(C)CC2)c1=O (stereo not given)	.	1%	.	6.3µM*
COC(=O)c1ccc(CSc2nnc3c(n2)[nH]c2ccccc23)cc1	12	-12%	10	-1%
COc1ccc(NC(C)=O)cc1NC(=O)CSc1nnc(-c2ccccc2)n1N	18	3%	60*	0%
CCOC(=O)c1c(S(=O)(=O)N2CCC(C(=O)NCc3cccc(C)c3)CC2)c(C)n(C)c1C	.	1%	.	-8%
COc1cc(OC)c(OC)cc1CN1CCc2nc(N3CCN(c4ccccc4F)CC3)ncc2C1	.	11µM*	.	-5%
COc1cccc2cc(C(=O)N3CCCCCCC3)c(=O)oc12	32*	29%	44*	2%
CCc1ccc(S(=O)(=O)Nc2cc3c(cc2C)n(C)c(=O)c(=O)n3C)cc1	.	11%	.	-5%
COc1ccc(CNC(=O)CCn2nc(C)c3c(C)n(-c4ccccc4)nc3c2=O)cc1OC	.	-14%	.	2%
CN1CCc2c(sc3c2C(=O)NC(c2ccc(C(C)(C)C)cc2)N3)C1 (stereo not given)	.	-6%	.	-21%
CCc1cccc(CC)c1NC(=O)/C(C#N)=C/c1ccccc1C(F)(F)F	-9	25µM*	-6	-14%
CC1=NN(c2ccccc2)C(=O)/C1=C\c1c(C)[nH]n(-c2ccccc2)c1=O	6	4%	-5	-1%
Cc1ccccc1/C=C/c1nc2ccccc2c(=O)[nH]1	45*	3%	84*	10%
CCOc1ccccc1NC(=O)C1CCN(S(=O)(=O)c2ccc3[nH]c4c(c3c2)CCCCC4)CC1	.	-5%	.	5%
Cc1cccc(Cn2c(SCc3ccc(C(=O)NCc4ccccc4F)cc3)nc3ccncc32)c1	.	0%	.	4%
CC1CCc2nc(NC(=O)C3CC3)sc2C1 (stereo not given)	51*	8%	82*	-10%
COc1ccc(-c2c(C)nc3c(-c4ccccn4)cnn3c2N)cc1	59*	0%	96*	-2%
CC(C)Oc1ccc(C(=O)Nc2ccc(N3CCCCC3)cc2)cc1	-2	-24%	22	4%
COc1ccc(-c2c3c(=O)n(C)c(=O)n(C)c3cn2-c2ccc(O)cc2)cc1	-1	-22%	-19	45µM*
SMILES	Cycloheximide cs	FMDV inh	Shiga inhibitor	Sm TGR inh
c1ccc(Nc2nc3ccccc3o2)cc1	33*	47%	119*	1%
Cc1ccccc1NC(=O)c1ccco1	-2	-11%	.	-15%
O=S(=O)(c1ccccc1)C1(C2CC(c3ccccc3)=NO2)CC(O)C1 (stereo not given)	12*	3%	15	-13%
COC(CNC(=O)c1ccc2c3c(onc13)-c1ccccc1C2=O)OC	35*	?	75*	13µM*
O=c1oc2ccccc2c(N2CCCCC2)c1CN1CCCC1	1	20%	-1	-14%
Cc1ccc(NC(=O)c2c(C)nc3sc(C(=O)Nc4ccc(F)cc4)c(N)c3c2-c2ccc(C)o2)c(C)c1	.	-9%	.	-2%
Cc1ccc(-c2cc3c(nn2)-c2ccccc2C3=O)cc1	22*	10µM*	25*	-17%
Cc1ccc(CNS(=O)(=O)c2ccc3c(c2)CCN3C(=O)C2CCC2)cc1	-1	-5%	-2	0%
COc1ccc(CNC(=O)CN2N=C(c3ccccc3)CCC2=O)c(OC)c1	.	-3%	.	1%
CCOc1ccccc1C1CC(c2cccs2)=NN1S(C)(=O)=O (stereo not given)	-1	31%	-6	4µM*
CS(=O)(=O)c1ncc(Cl)c(C(=O)Nc2c(C(=O)Nc3ccccc3)oc3ccccc23)n1	.	28µM*	.	6%
Cc1cc(C)nc(Nc2nc3ccccc3o2)n1	27*	0%	45*	-1%
CCOc1ccc(NC(=O)CC2C(=O)N(c3ccccc3)C(=O)N2CCc2sccc2C)cc1 (stereo not given)	.	3%	.	-2%
COc1ccc2c(CNC3CCCC3)c(C(=O)O)n(Cc3ccccc3C)c2c1	.	6%	.	-1%
Cc1ccc(C(=O)N2c3ccccc3CC2C)o1 (stereo not given)	39*	25%	92*	-22%
Cc1cc(NC(=O)C2COc3ccccc3O2)no1 (stereo not given)	37*	41%	61*	-15%
O=C(N/N=C/c1cccnc1)c1[nH]ncc1Br	37*	50%	50*	10%
COc1ccc(NC(=O)CSCC(=O)N=c2sccn2C)cc1	1	-2%	-3	6%
C/C(=N\NC(=S)NC(C)C)c1ccc(-n2ccnc2)cc1	-1	-24%	-14	-25%
O=C(NCCCn1ccnc1)c1ccc2c(c1)OCCO2	-2	12%	-11	-10%
O=C(O)CCCSc1nccn1-c1ccccc1	13	-6%	-11	1%
O=[N+]([O-])c1ccc(/C=[N+](\[O-])[C@@H]2CCCC[C@@H]2/[N+]([O-])=C/c2ccc([N+](=O)[O-])o2)o1	7	32µM*	17	3.5µM*
CSc1ccccc1NC(=O)c1cnc2scc(C)n2c1=O	25*	48%	28*	-8%
Cc1cc(C)c(NC(=O)C2CC(=O)N(c3ccc4c(c3)OCCO4)C2)c(C)c1 (stereo not given)	26*	-17%	13	5%
CCC(Cn1nnc2ccccc2c1=O)NC(=O)Nc1ccc(C)c(C)c1 (stereo not given)	.	5%	.	0%
SMILES	Cycloheximide cs	FMDV inh	Shiga inhibitor	Sm TGR inh
CCOC(=O)c1ccc(NC(=O)CC(C)n2nc(C)cc2C)cc1 (stereo not given)	.	-14%	.	5%
CSc1ccc(CCNC(=O)NCc2noc3ccccc23)cc1	.	-4%	.	-2%
CCC(=O)Nc1nc2ccc([N+](=O)[O-])cc2s1	10	-14%	14	14%
N#Cc1ccsc1NC(=O)c1ccc(Cl)c([N+](=O)[O-])c1	51*	-13%	99*	-19%
CCSc1ncc(Cl)c(C(=O)Nc2ccccc2)n1	5	-19%	-9	-10%
COc1cccc(C(=O)N2c3ccc(C)cc3C(C)(c3ccccc3)CC2(C)C)c1 (stereo not given)	.	?	.	7%
CCN(c1cccc(C)c1)S(=O)(=O)c1cc(Br)cc2c1N(C(C)=O)C(C)C2 (stereo not given)	.	-6%	.	7%
Oc1ccc(CNc2ccc(F)cc2)c2cccnc12	1	-28%	62	?
CC(=O)C1=C(C)OC(N)=C(C#N)C1c1ccncc1 (stereo not given)	-1	0%	-14	43%
COc1ccc(N=Nc2ccc(O)c3ncccc23)cc1	5	2%	6	-14%
COc1ccc(OCCSc2ncn[nH]2)cc1	17	19%	30	7%
O=C(c1cc(Cl)ccc1[N+](=O)[O-])N1CCc2ccccc2C1	-2	-6%	-7	11%
Cc1cccc2c(=O)c(-c3ccc(Cl)cc3)c(NC(=O)c3ccco3)oc12	16*	-10%	24*	-9%
